PubChem BioAssay AID1159580 (chemical genetic matrix, 2015)
Values joined by “and” are separate entries in the source; they are usually repeats but may differ in a detail not shown here. Equal values may be shown once. In all, about 5,500 compounds went through this assay and about 2,000 (36%) were called active. Roughly 18% stayed inconclusive and do not appear here. Cut-off read from the data, not from the text of the source: active = normalized growth mostly below about 0.91 (no sharp cut-off); inconclusive = no clear call, values can overlap the other calls; inactive = mostly above about 0.92. This is one part of the list.

Assay: chemical genetic growth profiling, strain panel (AID 1159580);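 note: tested at 20 µM; growth read once vehicle control cultures reached saturation at 30 °C; 1 = growth at the plate median or of vehicle wells; lower values mean less growth of the strain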
Settings: S. cerevisiae deletion strains, growth OD

Measured: normalized growth

CC[C@@H](C(=O)C(C)[C@@H](O)[C@H](C)CCc1ccc(C)c(O)c1C(=O)O)C1OC(CC)(C2CC[C@](O)(CC)[C@H](C)O2)C[C@@H]1C (stereo partly drawn)
inactive: locus YAL013W, strain DEP1, stronger effect = lower value 1.05 | locus YAL021C, strain ccr4, stronger effect = lower value 1.03 | locus YAL026C, strain drs2, stronger effect = lower value 0.949 | locus YAL030W, strain snc1, stronger effect = lower value 1.06 | locus YBL061C, strain skt5, stronger effect = lower value 1.06 | locus YBR009C, strain hhf1, stronger effect = lower value 1.01 | locus YBR023C, strain chs3, stronger effect = lower value 1.06 | locus YBR229C, strain ROT2, stronger effect = lower value 1.04 | locus YBR231C, strain swc5, stronger effect = lower value 1.07 | locus YBR279W, strain paf1, stronger effect = lower value 1.06 | locus YCL011C, strain gbp2, stronger effect = lower value 1.06 | locus YCL016C, strain dcc1, stronger effect = lower value 1.05 | locus YCL029C, strain bik1, stronger effect = lower value 1.02 | locus YCL061C, strain MRC1, stronger effect = lower value 1.04 | locus YCR088W, strain abp1, stronger effect = lower value 1.07 | locus YDL005C, strain med2, stronger effect = lower value 1.08 | locus YDL035C, strain GPR1, stronger effect = lower value 0.978 | locus YDL040C, strain nat1, stronger effect = lower value 1.06 | locus YDL074C, strain BRE1, stronger effect = lower value 0.938 | locus YDL101C, strain DUN1, stronger effect = lower value 1.03 | locus YDL134C, strain PPH21, stronger effect = lower value 1.02 | locus YDL185W, strain tfp1, stronger effect = lower value 0.993 | locus YDL192W, strain arf1, stronger effect = lower value 1.01 | locus YDR001C, strain nth1, stronger effect = lower value 1.07 | locus YDR069C, strain doa4, stronger effect = lower value 1.02 | locus YDR101C, strain arx1, stronger effect = lower value 1.04 | locus YDR150W, strain NUM1, stronger effect = lower value 1.05 | locus YDR159W, strain sac3, stronger effect = lower value 0.996 | locus YDR162C, strain NBP2, stronger effect = lower value 1.01 | locus YDR195W, strain ref2 1.05 | locus YDR297W, strain sur2, stronger effect = lower value 1.05 | locus YDR318W, strain mcm21, stronger effect = lower value 1.01 | locus YDR334W, strain swr1, stronger effect = lower value 1.08 | locus YDR335W, strain msn5, stronger effect = lower value 1.08 | locus YDR388W, stronger effect = lower value 1.02 | locus YDR502C, strain sam2, stronger effect = lower value 1 | locus YEL003W, strain gim4, stronger effect = lower value 1.04 | locus YEL037C, strain rad23, stronger effect = lower value 1.07 | locus YEL061C, strain CIN8 (second series), stronger effect = lower value 1.08 | locus YEL061C, strain CIN8, stronger effect = lower value 1.02 | locus YER015W, strain faa2, stronger effect = lower value 1.06 | locus YER016W, strain bim1, stronger effect = lower value 1.05 | locus YER110C, stronger effect = lower value 1.02 | locus YER111C, strain swi4, stronger effect = lower value 1.07 | locus YER155C, strain BEM2 (second series), stronger effect = lower value 1.04 | locus YER167W, strain BCK2, stronger effect = lower value 1.02 | locus YFR010W, strain ubp6, stronger effect = lower value 1.06 | locus YGL078C, strain dbp3, stronger effect = lower value 0.998 | locus YGL086W, strain mad1, stronger effect = lower value 1.05 | locus YGL167C, strain pmr1, stronger effect = lower value 1.07 | locus YGL173C, strain kem1, stronger effect = lower value 1.04 | locus YGL240W, strain doc1, stronger effect = lower value 1.03 | locus YGL248W, strain PDE1, stronger effect = lower value 1.02 | locus YGL253W, strain hxk2, stronger effect = lower value 1.06 | locus YGR135W, strain pre9, stronger effect = lower value 0.981 | locus YGR252W, strain gcn5, stronger effect = lower value 0.967 | locus YHR013C, strain ard1, stronger effect = lower value 1.1 | locus YHR027C, strain rpn1, stronger effect = lower value 1.07 | locus YHR030C, strain SLT2, stronger effect = lower value 1.03 and 0.969 | locus YHR079C, strain IRE1 (second series), stronger effect = lower value 1.02 | locus YHR079C, strain IRE1, stronger effect = lower value 0.944 | locus YHR094C, strain hxt1, stronger effect = lower value 1.03 | locus YHR129C, strain ARP1, stronger effect = lower value 1.04 | locus YHR142W, strain chs7, stronger effect = lower value 1.08 | locus YHR200W, strain rpn10, stronger effect = lower value 1.02 | locus YIL066C, strain RNR3, stronger effect = lower value 1.02 | locus YIL073C, strain SPO22, stronger effect = lower value 0.988 | locus YIL125W, strain kgd1, stronger effect = lower value 1 | locus YIR030C, strain dcg1, stronger effect = lower value 1.03 | locus YJL092W, strain hpr5, stronger effect = lower value 1.06 | locus YJL095W, strain BCK1 (second series), stronger effect = lower value 1.06 | locus YJL095W, strain BCK1, stronger effect = lower value 1.02 and 0.976 | locus YJL115W, strain asf1, stronger effect = lower value 1.06 | locus YJL129C, strain trk1, stronger effect = lower value 0.976 | locus YJL134W, strain LCB3, stronger effect = lower value 1.04 | locus YJL154C, strain vps35, stronger effect = lower value 1.06 | locus YJL164C, strain tpk1, stronger effect = lower value 1.03 | locus YJL166W, strain qcr8, stronger effect = lower value 1.06 | locus YJL168C, strain set2, stronger effect = lower value 1.04 | locus YJL187C, strain SWE1 (second series), stronger effect = lower value 1.03 | locus YJL187C, strain SWE1, stronger effect = lower value 1.06
active: locus YBR021W, strain FUR4, stronger effect = lower value 1.16 [resistant] | locus YBR171W, strain sec66, stronger effect = lower value 1.12 [resistant] | locus YCL069W, strain vba3, stronger effect = lower value 1.08 [resistant] | locus YDR137W, strain rgp1, stronger effect = lower value 1.24 [resistant] | locus YDR392W, strain spt3, stronger effect = lower value 0.732 | locus YER155C, strain BEM2, stronger effect = lower value 1.13 [resistant] | locus YGL227W, strain vid30, stronger effect = lower value 1.09 [resistant]
